Kir21 block: blocks the mouse Kir2.1 inward-rectifier potassium channel | HEK293-Kir2.1, FluxOR thallium flux fluorescence; stronger effect = lower value | B-score at 10 µM | 0.85% of 310,000 active | AID 1672;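 active = fluorescence ratio B-score at or below minus 3 SD of library scores, with starting-brightness B-score within 2 SD, cut at about -4.2 in these data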;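 also: channel flux triggered by added potassium and thallium sulfate stimulus; B-score of peak minus minimum fluorescence over baseline after thallium stimulus; more negative B-score means stronger Kir2.1 block with less thallium influx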
KCNK3 inh: human KCNK3 channel inhibition, primary screen. O14649. CHO-KCNK3 thallium flux, FluxOR fluorescence; stronger effect = lower value. B-score at 10 µM. 0.84% of 340,000 active;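 active = B-score under library mean minus 4 SD, starting fluorescence ratio at most library mean plus 5 SD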;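 also: more negative B-score means stronger inhibition of thallium flux through KCNK3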
TMEM16A inh: blocks the mouse calcium-activated chloride channel TMEM16A. HEK293 TMEM16A/YFP iodide influx fluorescence, ionomycin. normalized B-score (activity score, 25-100; higher = stronger inhibition) at 10 µM. 1.2% of 310,000 active;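 active = ratio plate-corrected score three or more library SD toward inhibition, starting fluorescence score within five deviations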;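 also: score derived from kinetic fluorescence span divided by baseline fluorescence per well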
Target sequence (Q8BHY3 whole entry, looked up): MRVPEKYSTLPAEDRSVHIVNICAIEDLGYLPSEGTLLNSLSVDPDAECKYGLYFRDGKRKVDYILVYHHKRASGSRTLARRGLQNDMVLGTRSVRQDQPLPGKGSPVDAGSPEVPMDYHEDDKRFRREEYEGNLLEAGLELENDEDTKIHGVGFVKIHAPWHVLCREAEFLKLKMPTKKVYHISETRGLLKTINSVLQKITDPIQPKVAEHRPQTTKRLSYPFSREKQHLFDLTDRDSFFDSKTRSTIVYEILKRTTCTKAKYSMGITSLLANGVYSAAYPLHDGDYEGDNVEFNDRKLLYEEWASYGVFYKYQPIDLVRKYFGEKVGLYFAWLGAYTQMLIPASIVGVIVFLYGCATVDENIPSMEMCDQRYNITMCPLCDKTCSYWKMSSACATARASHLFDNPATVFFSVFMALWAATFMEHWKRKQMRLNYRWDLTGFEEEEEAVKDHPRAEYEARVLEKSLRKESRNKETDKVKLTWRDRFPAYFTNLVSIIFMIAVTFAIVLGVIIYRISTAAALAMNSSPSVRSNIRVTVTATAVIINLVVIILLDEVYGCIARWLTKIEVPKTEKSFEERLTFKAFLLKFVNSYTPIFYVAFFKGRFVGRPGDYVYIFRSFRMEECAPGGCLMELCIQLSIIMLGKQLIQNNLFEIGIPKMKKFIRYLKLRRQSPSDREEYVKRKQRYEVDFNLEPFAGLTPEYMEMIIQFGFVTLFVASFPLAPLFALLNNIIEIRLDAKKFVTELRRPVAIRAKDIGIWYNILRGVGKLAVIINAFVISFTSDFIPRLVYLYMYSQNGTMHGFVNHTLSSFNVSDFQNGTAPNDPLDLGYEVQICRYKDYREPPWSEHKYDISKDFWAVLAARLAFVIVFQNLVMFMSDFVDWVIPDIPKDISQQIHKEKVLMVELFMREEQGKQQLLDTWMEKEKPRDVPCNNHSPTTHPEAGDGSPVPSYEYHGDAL
KCNK9 inh: inhibitors of human KCNK9 two-pore domain potassium channel; Q9NPC2; B-score at 10 µM; HEK293 KCNK9, FluxOR thallium flux fluorescence; stronger effect = lower value; AID 488922; 1.2% of 310,000 active;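 active = ratio B-score over 3 SD below the library mean, with starting fluorescence within 5 SD of its mean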;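 also: negative B-score means less thallium flux so channel inhibition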
TMEM16A act: mouse TMEM16A channel activation, primary screen; Q8BHY3; B-score at 10 µM; HEK293 TMEM16A/YFP-H148Q/I152L, iodide quench fluorescence; stronger effect = lower value; 0.3% of 340,000 active;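 active = fluorescence-ratio B-score plate-corrected deviation score at least 3 library SD below zero, with starting fluorescence score within 5 deviations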;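 also: channel opened by trigger with iodide after compound preincubation; score built on the fluorescence ratio of max minus min over baseline; more negative score means more quench and so TMEM16A activation or potentiation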
TMEM16A reconf: reconfirmed blocker of mouse TMEM16A calcium-activated chloride channel. inhibition, % at 10 µM. AID 652189. HEK293 TMEM16A/YFP-H148Q, iodide quench fluorescence; ionomycin added to raise cell calcium. 39% of 2,300 active. shares compounds with TMEM16A inh;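 active = mean duplicate percent inhibition, scaled so buffer wells are 0 and the reference blocker 100, over three buffer SD above buffer mean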
TMEM16A Ca cntr: calcium mobilization counter-screen hit for TMEM16A inhibitor series; shares compounds with TMEM16A inh; TMEM16A/YFP HEK293, Fluo4 calcium mobilization; calcium response (% of ionomycin), % at 10 µM; 2% of 2,300 active;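 active = duplicate-averaged calcium signal over 20% of the ionomycin maximum, relative to buffer baseline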;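 also: each well's signal is peak minus trough fluorescence divided by its pre-addition baseline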
YFP-HEK293 quench: parental YFP-HEK293 iodide quench counter-screen activity; shares compounds with TMEM16A inh; ionomycin; 2,300 tested, under 10 active; YFP ratio F(max-min)/F0 at 10 µM;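 active = yellow fluorescent protein signal ratio exceeding the buffer control mean by over 5 SD of those controls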;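 also: ratio is mean of duplicate wells from kinetic YFP trace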
ClC-1 inh: selectivity of TMEM16A inhibitors: inhibition of rat ClC-1 chloride channel. shares compounds with TMEM16A inh. CHO ClC-1-YFP, iodide influx fluorescence quench; iodide control reads 0, buffer control 100. ratio percent, % at 10 µM. 2,300 tested, under 10 active. AID 652236;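 active = duplicate-mean ratio percent above the mean of iodide-only control wells, which defines zero, plus 5 of their SD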;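 also: higher percent means stronger block of ClC-1 iodide influx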
A number is an active result; – = inactive; · = no result shown. Sampled rows, rich in hits. Any-hit rate of the full collection: about 3.5%.

SMILES | Kir21 block | KCNK3 inh | TMEM16A inh | KCNK9 inh | TMEM16A act | TMEM16A reconf | TMEM16A Ca cntr | YFP-HEK293 quench | ClC-1 inh
Cc1cccc(NC(=O)c2c([N+](=O)[O-])cnn2C)c1 | – | – | – | – | – | · | · | · | ·
CCOC(=O)NCc1ccc(S(=O)(=O)Nc2c(C)cccc2C)cc1 | – | – | – | – | – | · | · | · | ·
CCN(CC)CCCNC(=O)c1cc2nc(-c3ccccc3)cc(C(F)(F)F)n2n1 | – | – | 100 | – | – | – | – | – | –
O=C1CC(c2ccco2)Cc2nc(N3CCN(Cc4ccc5c(c4)OCO5)CC3)ncc21 (stereo not drawn) | – | – | 25 | – | – | – | – | – | –
CCCS(=O)(=O)N1CCCC(C(=O)c2ccccc2OC)C1 (stereo not drawn) | – | – | – | – | – | · | · | · | ·
COC(=O)C1=C(C)N(Cc2ccco2)C(=O)N[C@H]1c1cccc(C(F)(F)F)c1 | · | · | – | · | · | · | · | · | ·
O=C1OC(c2ccc(O)cc2)(c2ccc(O)cc2)c2ccccc21 | – | – | – | – | – | · | · | · | ·
CCOC(=O)C1(CC)NC(c2ccc(OC)cc2OC)C2C(=O)N(C)C(=O)C21 (stereo not drawn) | – | – | – | – | – | · | · | · | ·
Cn1ncc2c(N3CCN(c4ccc(Cl)c(Cl)c4)CC3)ncnc21 | – | – | 25 | – | – | – | – | – | –
Nn1c(-c2cccs2)nc2sc3c(c2c1=O)CCCC3 | – | – | 25 | – | – | 30% | – | – | –
Cc1ccc(-n2c(C)cc(C(=O)CSc3nncs3)c2C)cc1 | – | – | 100 | – | – | 50% | – | – | –
COc1ccccc1-c1nnc(C2CCN(S(=O)(=O)c3ccccc3[N+](=O)[O-])CC2)o1 | – | – | – | – | – | · | · | · | ·
Cc1csc(NC(=O)CCCSc2nc3ccccc3s2)n1 | – | – | 100 | – | – | – | 32% | – | –
O=C(CSc1ncnc2ccccc12)c1ccc2c(c1)OCCO2 | – | – | 25 | – | – | 39% | – | – | –
CCc1c(C)nc2nc(SCc3ccccc3Cl)[nH]n2c1=O | – | – | 100 | – | – | 26.0% | 33.5% | – | –
COc1ccc(S(=O)(=O)NCCc2ccco2)cc1OC | – | – | – | – | – | · | · | · | ·
COc1ccc(CN2CCNC(=O)C2CC(=O)NCc2csc(C)n2)c(F)c1 (stereo not drawn) | – | – | – | – | – | · | · | · | ·
CC(C)CNC(=S)N1CCC(c2nc(-c3ccc(F)cc3)no2)CC1 | – | – | 100 | – | – | – | – | – | –
O=C(Nc1ccc(Cc2nc3ccccc3s2)cc1)c1ccncc1 | – | – | 25 | – | – | 17.0% | – | – | –
CCCN(CCC)Cc1cc2ccccc2c2c1COC2 | – | – | – | – | – | · | · | · | ·
Cc1ccc(-n2nc3c(c2NC(=O)C(C)C)CS(=O)(=O)C3)c(C)c1 | – | – | – | – | · | · | · | · | ·
CC(=O)c1c(C)[nH]c(C(=O)CN(C)CC(=O)Nc2ccccc2Cl)c1C | · | – | · | · | – | · | · | · | ·
N#Cc1c(NC(=O)CN2CCN(C(=O)c3ccco3)CC2)sc2c1CCCCC2 | – | – | 25 | – | – | – | – | – | –
COc1ccccc1NS(=O)(=O)c1cc(NC(=O)c2ccc(Cl)nc2)ccc1Cl | – | – | 25 | – | – | 26% | – | – | –
CC(=O)N(/N=C1\Sc2ccccc2C1=O)c1cccc(C)c1 | – | – | – | – | – | – | – | – | –
SMILES | Kir21 block | KCNK3 inh | TMEM16A inh | KCNK9 inh | TMEM16A act | TMEM16A reconf | TMEM16A Ca cntr | YFP-HEK293 quench | ClC-1 inh
O=C(Nc1ccccc1)Nc1scc2c1c(=O)oc1ccccc12 | – | · | – | – | · | – | – | – | –
Nc1c(C(=O)Nc2nc3ccccc3s2)sc2nc(-c3cccs3)ccc12 | – | – | – | – | – | – | – | – | –
COc1ccccc1C(=O)NCc1n[nH]c(=S)n1Cc1ccccc1 | – | – | – | – | – | · | · | · | ·
CC1CCN(S(=O)(=O)c2cccc(C(=O)O)c2)CC1 | – | – | 100 | – | – | – | – | – | –
O=C(Nc1nc(-c2ccccc2)cs1)c1ccc(=O)[nH]c1 | – | – | 25 | – | – | 26.5% | – | – | –
CN1C(=O)/C(=C/c2ccc(OC(=O)c3ccco3)cc2)SC1=S | – | – | – | – | – | – | – | – | –
Cc1cccc(NC(=O)C2C3CCC4C(CCC32)C4(Cl)Cl)c1 (stereo not drawn) | – | – | – | – | – | · | · | · | ·
O=C(Nc1nc(-c2ccccc2)cs1)c1ccccc1NS(=O)(=O)c1ccc(F)cc1 | – | – | 100 | – | – | 78.0% | – | – | –
CC(C)(C)n1nnnc1C(c1ccccc1F)N1CCN(C2CCCC2)CC1 (stereo not drawn) | – | – | · | – | – | · | · | · | ·
CCOC(=O)c1cc2c(C)n(-c3ccc(OCC)cc3)c(C)c2ccc1=O | – | – | – | – | – | · | · | · | ·
Cc1ccc(-n2c(Cc3ccccc3)n[nH]c2=S)c(C)c1 | – | – | – | – | – | · | · | · | ·
Oc1ccc2ccccc2c1/C=N/Nc1ccccc1 | – | – | – | – | – | · | · | · | ·
CCc1ccccc1N(C)C(=O)CCc1nc(-c2ccc(C)cc2)no1 | – | – | 100 | – | – | – | – | – | –
COc1ccc(Nc2nc(-c3ccccc3)nc3ccccc23)c(OC)c1 | – | – | – | – | – | · | · | · | ·
COc1ccccc1-n1c(=O)oc2ccc(Cl)cc2c1=O | · | – | 25 | · | – | 22% | – | – | –
COc1ccc2nc(C)cc(N3CC(C)OC(C)C3)c2c1 (stereo not drawn) | – | – | 25 | – | – | – | – | – | –
O=C(Nc1nc(-c2cccs2)c(C(=O)C(F)(F)F)s1)c1ccccc1 | – | – | 100 | – | – | 53% | – | – | –
CCOC(=O)c1c(NC(=O)CSc2nnc(N)s2)sc(C)c1-c1ccc(C)cc1 | – | – | 25 | – | – | – | – | – | –
O=C(Cc1cnc2ncnn2c1)N1CCc2c([nH]c3ccccc23)C1c1ccccc1F (stereo not drawn) | – | – | – | – | – | · | · | · | ·
CCOC(=O)N1CCN(S(=O)(=O)N2CCCC(C(=O)NCc3cccc(OC)c3)C2)CC1 (stereo not drawn) | – | – | – | – | – | · | · | · | ·
Cn1nccc1C(=O)N1CCOCC1 | – | – | – | – | – | · | · | · | ·

From PubChem
